Bioassay records (PubChem)
An excerpt weighted towards active compounds, which were near 8.7% of everything screened.
VACV Venus inh – qHTS for Stage-Specific Inhibitors of Vaccinia Orthopoxvirus: Venus Reporter Primary qHTS; hit rate 0.46% among 330,000; Vaccinia virus Venus reporter expression, fluorescence; AID 720580, 2013; Potency, µM (series often up to 36.5 µM), for the others: at the top dose activity change, negative = inhibition, actives largely listed as inhibitors; calls by dose curve; tested in A549 cells; also: nearly all actives have a fitted effect of over 30% in size
Pf growth 48h – Primary qHTS for delayed death inhibitors of the malarial parasite plastid, 48 hour incubation; Potency, µM (series often up to 28.7 µM), without a hit: at the highest dose activity change, negative = inhibition, actives largely listed as inhibitors; AID 504832, 2011; hit rate 5.9% among 310,000; P. falciparum luciferase growth in erythrocytes, 48 h
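Read-out is firefly luciferase luminescence from an integrated reporter in P. falciparum, so falling signal marks reduced parasite growth. Infected erythrocytes were at 2% hematocrit and 0.1% parasitemia (final) in Albumax-supplemented RPMI 1640.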
Pf growth 96h – Primary qHTS for delayed death inhibitors of the malarial parasite plastid, 96 hour incubation; P. falciparum luciferase reporter growth, 96 h; Potency, µM (series often up to 28.7 µM), inactives show top-dose activity change, negative = inhibition, hits mostly inhibitors; hit rate 6.9% among 320,000; AID 504834, 2011
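Erythrocytes infected with luciferase-expressing P. falciparum were dispensed at 2% hematocrit and 0.05% parasitemia (final), then incubated with compounds 96 hours at 37 C in 5% CO2. Luminescence after detection reagent addition reported growth.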
VACV mCherry inh – qHTS for Stage-Specific Inhibitors of Vaccinia Orthopoxvirus: mCherry Reporter Primary qHTS | Vaccinia virus mCherry reporter infection, fluorescence | Potency, µM (titrated, usually from 36.5 µM), inactives show at the highest dose activity change, negative = inhibition, most hits filed as inhibitors | hit rate 0.63% among 310,000 | AID 720579, 2013; calls by dose curve; tested in A549 cells; also: nearly all actives have a fitted effect of over 35% in size
AMA1 RON2 block – qHTS for Inhibitors of AMA1-RON; Towards Development of Antimalarial Drug Lead: Primary Screen. Plasmodium falciparum AMA1 (3D7) - RON2 peptide interaction. hit rate 0.2% among 360,000. AID 720542, 2013. AlphaScreen AMA1-biotinylated RON2 peptide binding. Potency, µM (titrated, usually from 58.2 µM), for the others: at the top dose activity change, negative = inhibition, most hits filed as inhibitors;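 also: 0% = vehicle wells and -100% = peptide control; nearly all actives have a fitted effect of over 45% in size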
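AMA1 (3D7) with his tag at 25 nM final met compounds first, then biotinylated RON2 peptide at 25 nM; detection used donor plus acceptor beads, 10 µg/mL apiece, read by AlphaScreen after 30 min at room temperature.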
Active calls of the source: *; [ ] = dose if it differs, or a comment. Unless noted, calls follow the shape of the dose curve; as a rule, active = well fitted curve in the direction sought with a large enough effect; inconclusive = small, poorly fitted or top-dose-only effect, or another doubt; inactive = no such curve, though single readings can be large; an effect the other way counts as inactive or inconclusive. Unless noted, % is scaled to controls: 0 for no effect and ±100 for the full control effect; potency is read from the fitted curve at half-maximal effect.

How did COc1ccc(Cc2nnc(N/N=C/c3ccc(O)cc3O)[nH]c2=O)cc1OC do in these assays?
VACV Venus inh: -14%; Pf growth 48h: 4.1µM*; Pf growth 96h: inconclusive; VACV mCherry inh: inconclusive; AMA1 RON2 block: -29%

How did CCN=C1SC(C(=O)Nc2cccc(C(=O)O)c2)CC(=O)N1CC (stereo not drawn) do in these assays?
Pf growth 48h: -3%; Pf growth 96h: 13µM*; AMA1 RON2 block: -2%

How did CN1CCN(c2ccc(NC(=O)c3ccc([N+](=O)[O-])o3)cc2Cl)CC1 do in these assays?
VACV Venus inh: inconclusive; Pf growth 48h: inconclusive; Pf growth 96h: 4%; VACV mCherry inh: 13µM*; AMA1 RON2 block: 1%

What do the screens show for `Cc1cc(C)cc(NC(c2cccc(Cl)c2)c2nnc(-c3ccccc3)o2)c1` (stereo not drawn)?
VACV Venus inh: 4%; VACV mCherry inh: -8%

Results for O=C(Nc1ccc(Cl)cc1)Nc1nc(-c2sccc2Br)cs1 ?
VACV Venus inh: inconclusive; Pf growth 48h: 8.3µM*; Pf growth 96h: 9.3µM*; VACV mCherry inh: inactive; AMA1 RON2 block: -16%

How did O=C(NC1CCCc2ccccc21)C1CCC(CNS(=O)(=O)c2cccc3nsnc23)CC1 (stereo not drawn) do in these assays?
VACV Venus inh: -12%; Pf growth 96h: 3.7µM*; VACV mCherry inh: 14%; AMA1 RON2 block: 5%

What do the screens show for `Cc1ccc(C)c(-n2c(CNC(=O)c3ccco3)nnc2SCC(=O)N2CCc3ccccc32)c1`?
VACV Venus inh: -9%; Pf growth 48h: 8%; Pf growth 96h: 13µM*; VACV mCherry inh: -20%; AMA1 RON2 block: 40%

Results for Cc1cc(C(C)(C)C)c(O)c(C(C)(C)C)c1 ?
VACV Venus inh: -24%; Pf growth 48h: 10%; Pf growth 96h: 21%; VACV mCherry inh: -17%; AMA1 RON2 block: -3%

Results for O=C(Cn1ncc2c(=O)oc3ccccc3c21)N1CCN(c2ccc(Cl)cc2)CC1 ?
VACV Venus inh: 6%; VACV mCherry inh: 1%

Results for CCOC(=O)c1c(CN(C)C)oc2cc(CN(C)C)c(O)c(CSc3ccccc3)c12 ?
VACV Venus inh: -14%; Pf growth 48h: 0.37µM*; Pf growth 96h: 2.3µM*; AMA1 RON2 block: -17%

Results for CCCCOc1ccc(/C=N/NC(=S)Nc2cccc(C)c2C)cc1 ?
Pf growth 48h: inconclusive; AMA1 RON2 block: 42%

What do the screens show for `O=C(COc1ccc2oc3c(c2c1)CCCC3)Nc1ccc(Cl)cc1`?
VACV Venus inh: -14%; VACV mCherry inh: -11%

How did Cc1nc([N+](=O)[O-])c(Sc2nc3ccccc3[nH]2)n1Cc1ccccc1 do in these assays?
VACV Venus inh: -28%; Pf growth 48h: inconclusive; Pf growth 96h: 4.1µM*; VACV mCherry inh: inconclusive; AMA1 RON2 block: 16%

How did Cc1ccc(Nc2cc(C)nn2-c2nc(C)cc(C)n2)cc1 do in these assays?
VACV Venus inh: inconclusive; Pf growth 48h: 3.7µM*; VACV mCherry inh: -7%; AMA1 RON2 block: -11%

Results for NC(=O)c1cc(-c2ccccc2)nc(N2CCCCCC2)n1 ?
VACV Venus inh: -17%; Pf growth 48h: 0%; Pf growth 96h: 13µM*; AMA1 RON2 block: 27%

Results for Cc1ccc(NC(=O)CCN2CCOCC2)cc1C ?
Pf growth 48h: 19%; Pf growth 96h: 0.93µM*; AMA1 RON2 block: -1%

What do the screens show for `COc1ccc(S(=O)(=O)NCCc2nnc3ccc(SCC(=O)Nc4cc(C)cc(C)c4)nn23)cc1`?
VACV Venus inh: -13%; VACV mCherry inh: -14%

What do the screens show for `Cc1ccc(-n2nc(C)c3c(C(F)(F)F)cc(-c4cccnc4)nc32)cc1Cl`?
VACV Venus inh: -6%; VACV mCherry inh: -2%

Results for CCOC(=O)C1CCCN(S(=O)(=O)c2ccc3c(c2)CCN3C(=O)CC)C1 (stereo not drawn) ?
VACV Venus inh: -1%; VACV mCherry inh: -7%

What do the screens show for `CCOc1ccc(C(CCc2ccccc2)NC(=O)c2ccccc2F)cc1OCC` (stereo not drawn)?
Pf growth 96h: 1.5µM*; AMA1 RON2 block: -5%

What do the screens show for `COc1cccc(NC(=O)Nc2nnc(Cc3ccccc3)s2)c1`?
Pf growth 48h: -7%; Pf growth 96h: inconclusive; AMA1 RON2 block: -7%

Results for O=C(Nc1ccccc1C(=O)NC1CCCCC1)c1ccco1 ?
VACV Venus inh: -19%; Pf growth 48h: -22%; Pf growth 96h: inconclusive; AMA1 RON2 block: 3%

Results for c1csc(C(c2nnnn2C2CCCC2)N2CCCC3(CCCCC3)C2)c1 (stereo not drawn) ?
VACV Venus inh: 10%; Pf growth 48h: 2.1µM*; VACV mCherry inh: 0%; AMA1 RON2 block: -4%

What do the screens show for `O=C(Cc1cccc2ccccc12)NO`?
VACV Venus inh: -12%; VACV mCherry inh: -22%

Results for CCCN(CCC)Cc1c(C(=O)N/N=C/CCc2ccccc2)nnn1-c1nonc1N ?
VACV Venus inh: -7%; Pf growth 48h: -2%; Pf growth 96h: 9.3µM*; VACV mCherry inh: -20%; AMA1 RON2 block: 86%

Results for COc1ccc(CC(=O)NCC(c2ccc(N(C)C)cc2)N2CCOCC2)cc1 (stereo not drawn) ?
VACV Venus inh: -2%; VACV mCherry inh: 6%

How did O=C(CN1C(=O)c2ccccc2S1(=O)=O)c1ccc2c(c1)OCCCO2 do in these assays?
VACV Venus inh: -7%[7.34 µM]; Pf growth 48h: inconclusive; Pf growth 96h: 1.5µM*; VACV mCherry inh: -3%[7.34 µM]; AMA1 RON2 block: 11%

Results for CC(=O)c1ccc(NC(=O)c2cnn3ccccc23)cc1 ?
VACV Venus inh: -14%; Pf growth 96h: 10µM*; VACV mCherry inh: inactive; AMA1 RON2 block: -1%

What do the screens show for `CC(C)(C)NC[C@H](O)COc1cccc2[nH]c(C#N)cc12`?
VACV Venus inh: -5%; VACV mCherry inh: -14%

Results for COc1ccc(OC)c(NC(=O)CN2C(=O)NC3(CCCc4ccccc43)C2=O)c1 (stereo not drawn) ?
Pf growth 48h: -20%; Pf growth 96h: inconclusive; AMA1 RON2 block: 9%

How did O=C(Nc1nnc(S(=O)(=O)N2CCCc3ccccc32)s1)c1ccc(Cl)cc1 do in these assays?
VACV Venus inh: -25%; VACV mCherry inh: -10%
